According to PubChem BioAssay AID1159580 (chemical genetic matrix, 2015):
The whole screen tested about 5,500 compounds, of which about 2,000 (36%) were called active. Not shown: some 18% with an inconclusive outcome. Cut-off read from the data, not from the text of the source: active = normalized growth mostly below about 0.91 (no sharp cut-off); inconclusive = no clear call, values can overlap the other calls; inactive = mostly above about 0.92. The list shows a part of the results.

Experiment: chemical genetic growth profiling, strain panel (AID 1159580);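 note: tested at 20 µM; growth read once vehicle control cultures reached saturation at 30 °C; 1 = growth at the plate median or of vehicle wells; lower values mean less growth of the strain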
Settings: growth OD

Measured: normalized growth

CC(=O)O[C@H]1C[C@H](O[C@H]2[C@@H](O)C[C@H](O[C@H]3[C@@H](O)C[C@H](O[C@H]4CC[C@@]5(C)C(CCC6C5C[C@@H](O)[C@]5(C)[C@@H](C7=CC(=O)OC7)CC[C@]65O)C4)O[C@@H]3C)O[C@@H]2C)O[C@H](C)[C@H]1O[C@@H]1O[C@H](CO)[C@@H](O)[C@H](O)[C@H]1O (stereo not given in full)
inactive: S. cerevisiae deletion strains, locus YJR075W, strain HOC1, hits give low values 1.02 | S. cerevisiae deletion strains, locus YKL009W, strain mrt4, hits give low values 1 | S. cerevisiae deletion strains, locus YKL068W, hits give low values 1 | S. cerevisiae deletion strains, locus YKL085W, strain MDH1 (second series), hits give low values 1 | S. cerevisiae deletion strains, locus YKL085W, strain MDH1, hits give low values 1 | S. cerevisiae deletion strains, locus YKL160W, strain elf1, hits give low values 1.01 | S. cerevisiae deletion strains, locus YKL190W, strain CNB1, hits give low values 1.01 | S. cerevisiae deletion strains, locus YKR001C, strain vps1, hits give low values 1.01 | S. cerevisiae deletion strains, locus YKR026C, strain gcn3, hits give low values 0.982 | S. cerevisiae deletion strains, locus YKR091W, strain srl3, hits give low values 1 | S. cerevisiae deletion strains, locus YLL001W, strain dnm1, hits give low values 1 | S. cerevisiae deletion strains, locus YLL026W, hits give low values 0.999 | S. cerevisiae deletion strains, locus YLL041C, strain sdh2, hits give low values 1 | S. cerevisiae deletion strains, locus YLR027C, strain aat2, hits give low values 1 | S. cerevisiae deletion strains, locus YLR039C, strain RIC1, hits give low values 1.05 | S. cerevisiae deletion strains, locus YLR058C, strain SHM2, hits give low values 1.02 | S. cerevisiae deletion strains, locus YLR102C, strain apc9, hits give low values 0.978 | S. cerevisiae deletion strains, locus YLR113W, strain HOG1, hits give low values 0.977 | S. cerevisiae deletion strains, locus YLR221C, strain rsa3, hits give low values 1 | S. cerevisiae deletion strains, locus YLR258W, strain gsy2, hits give low values 0.994 | S. cerevisiae deletion strains, locus YLR262C, strain YPT6 (second series), hits give low values 0.999 | S. cerevisiae deletion strains, locus YLR262C, strain YPT6, hits give low values 1.04 | S. cerevisiae deletion strains, locus YLR268W, strain sec22, hits give low values 1 | S. cerevisiae deletion strains, locus YLR320W, strain mms22, hits give low values 0.999 | S. cerevisiae deletion strains, locus YLR330W, strain CHS5, hits give low values 1.01 | S. cerevisiae deletion strains, locus YLR342W, strain FKS1 (second series), hits give low values 1.02 | S. cerevisiae deletion strains, locus YLR342W, strain FKS1, hits give low values 1 | S. cerevisiae deletion strains, locus YLR357W, strain rsc2, hits give low values 0.993 | S. cerevisiae deletion strains, locus YLR370C, strain arc18, hits give low values 0.994 | S. cerevisiae deletion strains, locus YLR371W, strain rom2, hits give low values 0.975 | S. cerevisiae deletion strains, locus YLR384C, strain iki3, hits give low values 0.988 | S. cerevisiae deletion strains, locus YLR418C, strain cdc73, hits give low values 1.05 | S. cerevisiae deletion strains, locus YML016C, strain PPZ1, hits give low values 1.01 | S. cerevisiae deletion strains, locus YML032C, strain rad52, hits give low values 0.991 | S. cerevisiae deletion strains, locus YML120C, strain ndi1, hits give low values 0.992 | S. cerevisiae deletion strains, locus YML124C, strain tub3, hits give low values 0.992 | S. cerevisiae deletion strains, locus YMR058W, strain fet3, hits give low values 1 | S. cerevisiae deletion strains, locus YMR078C, strain ctf18, hits give low values 0.984 | S. cerevisiae deletion strains, locus YMR125W, strain sto1, hits give low values 0.979 | S. cerevisiae deletion strains, locus YMR129W, hits give low values 0.991 | S. cerevisiae deletion strains, locus YMR205C, strain PFK2, hits give low values 0.974 | S. cerevisiae deletion strains, locus YMR223W, strain ubp8, hits give low values 0.997 | S. cerevisiae deletion strains, locus YMR231W, strain pep5, hits give low values 0.989 | S. cerevisiae deletion strains, locus YMR263W, strain SAP30, hits give low values 1.01 | S. cerevisiae deletion strains, locus YMR307W, strain GAS1, hits give low values 1.07 | S. cerevisiae deletion strains, locus YNL067W, strain RPL9B, hits give low values 1 | S. cerevisiae deletion strains, locus YNL071W, strain lat1, hits give low values 0.999 | S. cerevisiae deletion strains, locus YNL183C, strain NPR1, hits give low values 0.922 | S. cerevisiae deletion strains, locus YNL209W, strain ssb2, hits give low values 0.999 | S. cerevisiae deletion strains, locus YNL233W, strain BNI4, hits give low values 1.01 | S. cerevisiae deletion strains, locus YNL248C, strain rpa49, hits give low values 0.998 | S. cerevisiae deletion strains, locus YNL250W, strain rad50, hits give low values 1.01 | S. cerevisiae deletion strains, locus YNL271C, strain bni1, hits give low values 1.01 | S. cerevisiae deletion strains, locus YNL298W, strain CLA4, hits give low values 1 | S. cerevisiae deletion strains, locus YNL307C, strain MCK1, hits give low values 0.991 | S. cerevisiae deletion strains, locus YNL322C, strain KRE1 (second series), hits give low values 0.993 | S. cerevisiae deletion strains, locus YNL322C, strain KRE1, hits give low values 1.01 | S. cerevisiae deletion strains, locus YNR049C, strain mso1, hits give low values 0.992 | S. cerevisiae deletion strains, locus YNR052C, strain pop2, hits give low values 0.994 | S. cerevisiae deletion strains, locus YOL006C, strain TOP1, hits give low values 1.03 | S. cerevisiae deletion strains, locus YOL012C, strain htz1 0.846 | S. cerevisiae deletion strains, locus YOL147C, strain pex11, hits give low values 0.988 | S. cerevisiae deletion strains, locus YOR001W, strain rrp6, hits give low values 1.01 | S. cerevisiae deletion strains, locus YOR061W, strain CKA2, hits give low values 1.01 | S. cerevisiae deletion strains, locus YOR069W, strain VPS5, hits give low values 1.01 | S. cerevisiae deletion strains, locus YOR070C, strain gyp1, hits give low values 0.999 | S. cerevisiae deletion strains, locus YOR080W, strain dia2, hits give low values 0.999 | S. cerevisiae deletion strains, locus YOR083W, strain WHI5, hits give low values 1 | S. cerevisiae deletion strains, locus YOR106W, strain vam3, hits give low values 1.01 | S. cerevisiae deletion strains, locus YOR136W, strain idh2, hits give low values 1 | S. cerevisiae deletion strains, locus YOR144C, strain elg1, hits give low values 1 | S. cerevisiae deletion strains, locus YOR184W, strain ser1, hits give low values 1.02 | S. cerevisiae deletion strains, locus YOR231W, strain MKK1, hits give low values 0.983 | S. cerevisiae deletion strains, locus YOR265W, strain rbl2, hits give low values 1 | S. cerevisiae deletion strains, locus YOR270C, strain vph1, hits give low values 0.946 | S. cerevisiae deletion strains, locus YOR290C, strain snf2, hits give low values 1.02 | S. cerevisiae deletion strains, locus YOR316C, strain cot1, hits give low values 0.982 | S. cerevisiae deletion strains, locus YPL051W, strain arl3, hits give low values 1 | S. cerevisiae deletion strains, locus YPL055C, strain LGE1, hits give low values 0.997 | S. cerevisiae deletion strains, locus YPL078C, strain atp4, hits give low values 1.02 | S. cerevisiae deletion strains, locus YPL106C, strain sse1, hits give low values 1 | S. cerevisiae deletion strains, locus YPL240C, strain hsp82, hits give low values 0.999 | S. cerevisiae deletion strains, locus YPL241C, strain CIN2, hits give low values 1.01 | S. cerevisiae deletion strains, locus YPL256C, strain CLN2, hits give low values 0.994 | S. cerevisiae deletion strains, locus YPR119W, strain clb2, hits give low values 0.981 | S. cerevisiae deletion strains, locus YPR141C, strain kar3, hits give low values 1.01 | S. cerevisiae deletion strains, locus YPR163C, strain tif3, hits give low values 0.99 | S. cerevisiae deletion strains, locus YPR167C, strain met16, hits give low values 1.01 | S. cerevisiae deletion strains, strain wtn01, hits give low values 1.01 | S. cerevisiae strains, strain wild type, hits give low values 1.01
